Set-up in all cases: scale not given: direction of the effect not stated beside the values
In assay [1] the target is Protein translocase subunit SecA (Escherichia coli (strain K12)) (UniProt P10408). The assay is described as follows: Assay to Identify E. coli SecA ATPase Inhibitors. The assay is classed as functional. Conditions: 30 µM.
Assay [2] concerns the target T1, Ubiquitin-activating enzyme e1, putative (Leishmania donovani (strain BPK282A1)) (UniProt E9BSI1).
T1 sequence (whole entry): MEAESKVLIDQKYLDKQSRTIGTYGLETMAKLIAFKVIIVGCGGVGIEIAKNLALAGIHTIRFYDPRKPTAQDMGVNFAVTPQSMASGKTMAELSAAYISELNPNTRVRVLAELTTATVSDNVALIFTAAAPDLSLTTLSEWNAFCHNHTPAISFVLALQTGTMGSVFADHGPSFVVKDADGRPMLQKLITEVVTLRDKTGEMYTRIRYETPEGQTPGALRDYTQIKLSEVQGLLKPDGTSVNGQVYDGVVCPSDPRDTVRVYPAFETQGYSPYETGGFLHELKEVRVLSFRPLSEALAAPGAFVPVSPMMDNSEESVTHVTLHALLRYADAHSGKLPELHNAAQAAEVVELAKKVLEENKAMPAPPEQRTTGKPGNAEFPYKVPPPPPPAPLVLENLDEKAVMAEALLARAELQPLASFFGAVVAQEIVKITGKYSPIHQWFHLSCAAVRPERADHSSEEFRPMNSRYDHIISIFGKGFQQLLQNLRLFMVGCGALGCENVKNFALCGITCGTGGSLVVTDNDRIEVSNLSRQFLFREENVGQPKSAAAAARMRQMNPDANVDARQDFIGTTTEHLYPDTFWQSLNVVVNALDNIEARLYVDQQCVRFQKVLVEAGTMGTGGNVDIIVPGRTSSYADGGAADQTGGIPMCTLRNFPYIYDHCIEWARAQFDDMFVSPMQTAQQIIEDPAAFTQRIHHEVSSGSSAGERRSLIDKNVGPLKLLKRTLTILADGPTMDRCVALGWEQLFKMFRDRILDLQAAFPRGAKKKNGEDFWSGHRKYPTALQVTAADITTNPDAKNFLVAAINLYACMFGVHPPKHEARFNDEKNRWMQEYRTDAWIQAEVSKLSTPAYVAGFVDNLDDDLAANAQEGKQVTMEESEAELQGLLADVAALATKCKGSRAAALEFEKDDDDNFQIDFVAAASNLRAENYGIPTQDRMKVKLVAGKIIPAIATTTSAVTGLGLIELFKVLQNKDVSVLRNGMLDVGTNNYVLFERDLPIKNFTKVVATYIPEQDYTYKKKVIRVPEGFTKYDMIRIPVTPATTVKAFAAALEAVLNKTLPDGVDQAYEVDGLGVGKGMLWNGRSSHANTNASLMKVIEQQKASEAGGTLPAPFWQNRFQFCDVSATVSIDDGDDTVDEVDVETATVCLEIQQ
Kind of assay: Leishmania donovani Ubiquitin Activating Enzyme (LdE1). Format: functional. The settings on record: 30 µM.

Assay [3] concerns the target T2, Aspartate--tRNA(Asp/Asn) ligase (Mycobacterium tuberculosis (strain ATCC 25618 / H37Rv)) (UniProt P9WFW3). Further: in the data most compounds retested in dose-response had high values.
T2 sequence (whole entry): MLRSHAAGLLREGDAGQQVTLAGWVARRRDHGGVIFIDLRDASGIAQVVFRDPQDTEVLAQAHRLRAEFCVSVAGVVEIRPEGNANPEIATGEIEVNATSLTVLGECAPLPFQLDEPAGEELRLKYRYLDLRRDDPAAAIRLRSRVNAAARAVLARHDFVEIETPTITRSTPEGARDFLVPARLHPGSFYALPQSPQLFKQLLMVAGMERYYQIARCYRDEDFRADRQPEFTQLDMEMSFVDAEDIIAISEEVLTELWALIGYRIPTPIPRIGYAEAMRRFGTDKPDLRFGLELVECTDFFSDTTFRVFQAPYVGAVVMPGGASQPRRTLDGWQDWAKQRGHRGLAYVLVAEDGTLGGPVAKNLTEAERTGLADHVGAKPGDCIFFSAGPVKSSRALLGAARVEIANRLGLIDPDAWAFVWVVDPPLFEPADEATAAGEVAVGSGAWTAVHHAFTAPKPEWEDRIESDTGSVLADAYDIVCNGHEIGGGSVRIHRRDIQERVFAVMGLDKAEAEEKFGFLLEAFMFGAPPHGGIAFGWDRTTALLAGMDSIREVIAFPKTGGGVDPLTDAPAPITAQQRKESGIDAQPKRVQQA
Kind of assay: Assay for Asp RNA synthetase-1 from Mycobacterium tuberculosis. Format: functional. Conditions: 30 µM.

The target of assay [4] is AMP-activated protein kinase, AMPK (Homo sapiens) (UniProt P54646+O43741+P54619+Q9UGJ0+Q9Y478+Q13131+Q9UGI9). The assay is described as follows: AMP-dependent Kinase enzyme assay. An in vitro enzyme assay that detects ADP turnover that is directly proportional to AMPK activity. This uses naive AMPK that is activated during the assay with MK-8722. The assay is classed as functional. Conditions: 30 µM.

The target in assay [5] is Sialic acid-binding Ig-like lectin 9 (Homo sapiens) (UniProt Q9Y336). Kind of assay: Hs-Siglec9 ALPHAscreen SOP 20170721. Conditions: 10 µM.
Sequence of Sialic acid-binding Ig-like lectin 9 (Homo sapiens) (Q9Y336 whole entry): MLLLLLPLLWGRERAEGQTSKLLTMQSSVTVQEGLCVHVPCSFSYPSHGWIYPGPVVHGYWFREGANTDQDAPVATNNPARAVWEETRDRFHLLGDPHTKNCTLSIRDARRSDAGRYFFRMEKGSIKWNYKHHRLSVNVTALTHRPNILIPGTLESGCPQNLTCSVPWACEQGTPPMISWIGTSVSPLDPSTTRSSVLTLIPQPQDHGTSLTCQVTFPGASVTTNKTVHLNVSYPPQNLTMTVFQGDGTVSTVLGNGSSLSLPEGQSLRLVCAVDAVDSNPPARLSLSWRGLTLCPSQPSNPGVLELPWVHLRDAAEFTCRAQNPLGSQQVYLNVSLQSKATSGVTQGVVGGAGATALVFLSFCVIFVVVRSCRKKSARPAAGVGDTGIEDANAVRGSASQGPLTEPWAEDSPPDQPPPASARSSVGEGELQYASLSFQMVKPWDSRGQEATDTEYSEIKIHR
The test system of another assay is Trypanosoma cruzi. The assay is described as follows: Trypanosoma cruzi phosphomannomutase and mannose-1-phosphate guanylyltransferase assay. Format: functional. The settings on record: 10 µM.
Assay [6] has as its target T3, Arginase-2, mitochondrial (Homo sapiens) (UniProt P78540).
T3 sequence (whole entry): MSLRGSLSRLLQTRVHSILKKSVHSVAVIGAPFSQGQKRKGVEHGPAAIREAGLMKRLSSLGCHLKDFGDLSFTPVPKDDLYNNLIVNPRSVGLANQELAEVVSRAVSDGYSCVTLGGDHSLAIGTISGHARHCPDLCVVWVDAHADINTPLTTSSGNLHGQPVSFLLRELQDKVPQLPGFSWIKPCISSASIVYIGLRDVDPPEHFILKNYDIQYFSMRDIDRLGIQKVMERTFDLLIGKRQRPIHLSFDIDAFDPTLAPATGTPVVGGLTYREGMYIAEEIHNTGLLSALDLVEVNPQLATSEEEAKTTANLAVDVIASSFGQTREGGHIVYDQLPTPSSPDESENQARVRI
The assay is described as follows: in vitro enzyme assay to detect the production of urea directly proportional to the activity of Arginase II. Further: in the data most compounds retested in dose-response had high values. Format: functional. Conditions: 33.3 µM.

In assay [7] the target is T4, Proteasome subunit beta (Trypanosoma cruzi) (UniProt O96673).
T4 sequence (whole entry): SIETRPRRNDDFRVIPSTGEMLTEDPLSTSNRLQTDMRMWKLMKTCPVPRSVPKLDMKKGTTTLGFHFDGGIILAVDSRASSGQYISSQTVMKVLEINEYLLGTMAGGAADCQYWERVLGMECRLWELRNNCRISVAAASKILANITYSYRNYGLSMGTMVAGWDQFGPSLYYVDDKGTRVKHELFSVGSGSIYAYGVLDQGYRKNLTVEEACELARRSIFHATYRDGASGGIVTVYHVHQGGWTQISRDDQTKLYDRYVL
The assay is described as follows: Trypanosoma cruzi proteasome chymotrypsin-like activity (TcProtChymo) assay. Further: in the data most compounds retested in dose-response had high values. Conditions: 9.37 µM. The assay is classed as functional.

The species named for a further assay is Homo sapiens. Kind of assay: To identify inhibition of the IFN signalling (Jak-Stat) pathway via expression of an eGFP reporter gene under the control of an IFN-stimulated response element (ISRE) containing MxA promoter. Format: functional. The settings on record: 30 µM. On the technique in general: Reporter assays use an easily measured gene product as a stand-in for the process of interest.

Assay [8] addresses Shiga toxin 2 (Escherichia coli O157:H7) (UniProt P09385+P09386). Kind of assay: E. coli 0.157:H7 Shiga Toxin SOP - stx2 screening assay. The assay is classed as functional. Conditions: 30 µM.
Assay [9] addresses T5, Tyrosyl-tRNA synthetase, putative (Trypanosoma cruzi (strain CL Brener)) (UniProt Q4DSP6).
T5 sequence (whole entry): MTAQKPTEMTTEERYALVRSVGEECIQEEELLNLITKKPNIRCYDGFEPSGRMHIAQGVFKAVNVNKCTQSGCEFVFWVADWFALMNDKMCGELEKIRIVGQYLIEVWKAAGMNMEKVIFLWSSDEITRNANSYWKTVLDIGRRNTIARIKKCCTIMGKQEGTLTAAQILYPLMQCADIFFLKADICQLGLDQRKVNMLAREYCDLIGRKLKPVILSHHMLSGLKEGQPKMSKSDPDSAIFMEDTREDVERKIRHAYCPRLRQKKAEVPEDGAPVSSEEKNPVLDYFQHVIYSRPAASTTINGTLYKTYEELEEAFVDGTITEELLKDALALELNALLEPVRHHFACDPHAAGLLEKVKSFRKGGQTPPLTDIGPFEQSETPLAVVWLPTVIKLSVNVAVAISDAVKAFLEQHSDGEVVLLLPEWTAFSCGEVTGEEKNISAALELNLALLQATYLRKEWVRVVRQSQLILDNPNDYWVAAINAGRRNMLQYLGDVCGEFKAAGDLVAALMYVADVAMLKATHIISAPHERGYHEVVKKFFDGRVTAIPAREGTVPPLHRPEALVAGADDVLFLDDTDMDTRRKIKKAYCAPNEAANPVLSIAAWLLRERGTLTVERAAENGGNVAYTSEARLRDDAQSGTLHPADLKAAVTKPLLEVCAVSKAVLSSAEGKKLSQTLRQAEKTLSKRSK
Kind of assay: Trypanosoma cruzi tyrosyl tRNA synthetase (TcYRS) _High Tyrosine SOP. Further: in the data most compounds retested in dose-response had high values. The assay is classed as functional. The settings on record: 30 µM.

The target of assay [10] is T5, Tyrosyl-tRNA synthetase, putative (Trypanosoma cruzi (strain CL Brener)). Kind of assay: Trypanosoma cruzi tyrosyl tRNA synthetase (TcYRS) SOP. Format: functional. Conditions: 30 µM.
Assay [11] addresses Chromo domain-containing protein 1 (Saccharomyces cerevisiae (strain ATCC 204508 / S288c) (Baker's yeast)) (UniProt P32657). The assay is described as follows: ScCHD-1 Enzyme Inhibition Assay. Further: in the data most compounds retested in dose-response had high values. Format: functional. Conditions: 30 µM.

For some assays here: Results with a measured potency or affinity are listed apart.

Data on 5 compounds can be found in ChEMBL document CHEMBL3988442, “University of Dundee, Small-Polar-MMV Screening Library” (2021).

Sequence of Protein translocase subunit SecA (Escherichia coli (strain K12)) (P10408 whole entry): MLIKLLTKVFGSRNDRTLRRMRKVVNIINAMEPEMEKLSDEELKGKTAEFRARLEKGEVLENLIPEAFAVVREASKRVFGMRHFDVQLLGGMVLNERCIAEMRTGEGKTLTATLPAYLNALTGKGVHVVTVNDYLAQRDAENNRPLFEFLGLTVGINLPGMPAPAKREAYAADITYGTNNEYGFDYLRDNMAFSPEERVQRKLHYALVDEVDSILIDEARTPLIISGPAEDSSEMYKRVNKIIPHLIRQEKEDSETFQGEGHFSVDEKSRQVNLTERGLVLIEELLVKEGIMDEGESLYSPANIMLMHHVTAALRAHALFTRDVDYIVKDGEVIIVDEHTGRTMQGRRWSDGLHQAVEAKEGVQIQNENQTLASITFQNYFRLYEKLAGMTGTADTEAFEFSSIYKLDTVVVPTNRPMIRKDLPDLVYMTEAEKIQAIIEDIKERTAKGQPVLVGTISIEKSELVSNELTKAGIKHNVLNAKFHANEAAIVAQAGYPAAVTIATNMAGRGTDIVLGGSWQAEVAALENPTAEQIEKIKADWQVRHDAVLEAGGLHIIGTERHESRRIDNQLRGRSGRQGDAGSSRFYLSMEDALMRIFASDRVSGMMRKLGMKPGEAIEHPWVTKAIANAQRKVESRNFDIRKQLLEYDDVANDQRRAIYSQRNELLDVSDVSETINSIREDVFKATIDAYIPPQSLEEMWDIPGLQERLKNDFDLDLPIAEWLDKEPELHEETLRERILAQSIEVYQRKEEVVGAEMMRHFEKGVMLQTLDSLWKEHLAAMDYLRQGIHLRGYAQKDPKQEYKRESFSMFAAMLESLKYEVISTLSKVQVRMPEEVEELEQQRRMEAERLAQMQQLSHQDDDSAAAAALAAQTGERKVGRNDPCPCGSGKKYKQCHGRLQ
Sequence of Chromo domain-containing protein 1 (Saccharomyces cerevisiae (strain ATCC 204508 / S288c) (Baker's yeast)) (P32657 whole entry, the tested form may be a part): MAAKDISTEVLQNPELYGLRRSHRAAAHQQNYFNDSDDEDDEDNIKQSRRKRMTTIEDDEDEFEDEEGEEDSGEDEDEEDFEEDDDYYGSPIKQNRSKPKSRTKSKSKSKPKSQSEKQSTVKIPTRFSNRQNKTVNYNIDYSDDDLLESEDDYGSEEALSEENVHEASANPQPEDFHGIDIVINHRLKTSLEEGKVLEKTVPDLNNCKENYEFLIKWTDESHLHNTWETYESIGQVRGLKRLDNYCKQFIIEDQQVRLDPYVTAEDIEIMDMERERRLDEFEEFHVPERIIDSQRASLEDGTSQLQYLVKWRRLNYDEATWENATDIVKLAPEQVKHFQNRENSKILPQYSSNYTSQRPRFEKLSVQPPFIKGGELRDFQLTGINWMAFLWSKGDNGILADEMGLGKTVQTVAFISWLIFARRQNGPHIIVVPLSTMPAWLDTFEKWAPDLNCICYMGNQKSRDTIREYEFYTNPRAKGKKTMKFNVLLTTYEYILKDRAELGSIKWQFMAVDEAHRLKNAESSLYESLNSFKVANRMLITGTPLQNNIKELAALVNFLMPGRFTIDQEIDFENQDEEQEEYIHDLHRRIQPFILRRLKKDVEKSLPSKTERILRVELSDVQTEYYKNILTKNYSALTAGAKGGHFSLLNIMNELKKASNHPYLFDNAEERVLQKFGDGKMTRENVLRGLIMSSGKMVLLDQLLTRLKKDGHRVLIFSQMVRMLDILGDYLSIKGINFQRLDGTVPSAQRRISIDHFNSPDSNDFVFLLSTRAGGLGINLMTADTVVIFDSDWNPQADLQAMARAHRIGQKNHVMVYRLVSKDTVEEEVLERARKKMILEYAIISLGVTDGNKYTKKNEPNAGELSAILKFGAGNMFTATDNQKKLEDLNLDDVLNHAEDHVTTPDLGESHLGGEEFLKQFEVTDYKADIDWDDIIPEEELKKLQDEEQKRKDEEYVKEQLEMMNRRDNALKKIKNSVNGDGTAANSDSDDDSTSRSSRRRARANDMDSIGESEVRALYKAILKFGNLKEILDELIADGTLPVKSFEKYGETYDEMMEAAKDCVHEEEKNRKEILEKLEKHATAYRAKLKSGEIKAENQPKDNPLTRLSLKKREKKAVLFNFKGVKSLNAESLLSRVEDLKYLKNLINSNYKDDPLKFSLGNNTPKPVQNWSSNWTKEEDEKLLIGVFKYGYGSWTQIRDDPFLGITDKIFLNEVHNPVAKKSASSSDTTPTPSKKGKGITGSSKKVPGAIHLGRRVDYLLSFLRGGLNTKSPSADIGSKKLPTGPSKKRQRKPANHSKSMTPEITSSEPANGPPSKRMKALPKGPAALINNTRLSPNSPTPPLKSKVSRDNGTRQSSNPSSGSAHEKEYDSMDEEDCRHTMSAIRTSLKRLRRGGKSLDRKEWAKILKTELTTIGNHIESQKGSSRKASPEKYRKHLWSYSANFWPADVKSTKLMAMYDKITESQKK

Consider `O=C(C1CCOC1)N1C[C@H]2CN(Cc3ccccn3)C[C@H]2C1` (stereo not given in full), for which the Percent Effect was -0.372% in assay [1]; 13.5% in [2]; -0.474% in assay [3]; 2.96% in [4]; -5.9% in assay [5]; 0.293% in the assay with Trypanosoma cruzi. For the same compound, the Percent Effect was 6.05% in assay [6]; 16.2% in assay [7]; -9.37% in the assay listed under Homo sapiens; -2.63% in assay [8]; 6.49% in assay [9]; 15.4% in assay [10]. For the same compound, the Percent Effect in [11] is -0.817%.
For the compound `CC(C)N1CCC2(CCN(C(=O)c3cccnc3)CC2)C1`, the Percent Effect in assay [1] is 1.13%; in assay [2] it was 10.8%; in assay [3], 1.7%; in assay [4], 4.26%; in assay [5] it was -12.5%; in the assay with Trypanosoma cruzi, -9.68%. Also, the Percent Effect in assay [6] is 8.6%; in assay [7] it was 20.9%; in the assay filed under Homo sapiens, -1.74%; in assay [8] it was -5.59%; in assay [9], -24.9%; in [10], 10.3%. Moreover, the Percent Effect in assay [11] was -2.2%.
Take `CC(C)c1nc(N2CCN3CCCC3C2)c2cnn(C)c2n1` (stereo not given): the Percent Effect was -0.588% in assay [1]; 8.22% in assay [2]; 4.74% in [3]; -0.789% in assay [4]; 7.41% in assay [5]; 1.98% in the assay on Trypanosoma cruzi. Further, the Percent Effect is -6.79% in assay [6]; 8.82% in assay [7]; -37.1% in the assay filed under Homo sapiens; -16.2% in [8]; 8.33% in assay [9]; 16.1% in [10]. For the same compound, the Percent Effect in assay [11] is -6.37%.
Regarding `c1ccc(CN2C[C@@H]3OCCN(c4ncccn4)[C@@H]3C2)nc1`, the Percent Effect in assay [1] is -3.31%; in [2] it was 5.33%; in [3] it was -0.456%; in [4] it was 12.4%; in assay [5], 1.5%; with Trypanosoma cruzi, -4.53%. In addition, the Percent Effect is -1.17% in assay [6]; -2.73% in assay [7]; 6.09% in the assay listed under Homo sapiens; 1.03% in assay [8]; 6.38% in assay [9]; 8.97% in assay [10]. Moreover, the Percent Effect in [11] was -1.36%.
For the compound `CC(c1ccc(F)cc1)N1CCN(Cc2ccc(C#N)cc2)CC1` (stereo not given), the Percent Effect in assay [1] is -5.23%; in assay [2], 13.5%; in assay [3] it was -0.88%; in assay [4], -5.75%; in assay [5] it was 2.94%; in the assay on Trypanosoma cruzi, -4.81%. Also, the Percent Effect is -0.401% in assay [6]; 7.57% in assay [7]; 18.8% in the assay listed under Homo sapiens; 24.7% in assay [8]; 4.43% in [9]; 13.6% in assay [10]. The Percent Effect in [11] is -5.01%.
